# Results as given in the supplement of paper PMC12045047.
# Values without a mark were called inactive.
# Tested on: primary human airway basal cells (HBEC, luciferase-transduced)
# Experiment: proliferation (luciferase bioluminescence) Z score relative to plate mean; higher = more proliferation / more cells, active = 1.96 or more
# Details: donor: 1, library: ENZO Libraries, 4 days
# Description: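 Primary human bronchial epithelial (airway basal) cells from two donors, lentivirally transduced with pHIV-Luc-ZsGreen, were seeded at 2000 cells/well in 384-well plates in FAD medium with ENZO or Prestwick library compounds and cultured for 4 days. Luciferin was then added and bioluminescence was read as a measure of cell number. Relative light units were converted to Z scores against the plate, and the mean of triplicate wells is reported.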
SMILES,proliferation (0.5 µM),proliferation (5 µM)
CN(C)c1ccc(/C=C2/C(=O)Nc3ccccc32)cc1,-0.0148,1.43
CNC(=O)[C@H](Cc1c[nH]c2ccccc12)NC(=O)[C@@H](CC(=O)NO)CC(C)C,-0.298,-0.522
N[C@H](C(=O)O)[C@@H]1CC(Cl)=NO1 [Acivicin],-0.75,-1.56
N#CC(=C(/N)Sc1ccccc1N)/C(C#N)=C(/N)Sc1ccccc1N,-1.3,-1.33
O=C1Nc2ccc(I)cc2/C1=C/c1cc(Br)c(O)c(Br)c1,-0.115,-0.66
O=C(O)CCCc1ccccc1,-0.468,-0.326
CC1(C)C[C@@H]1C(=O)N/C(=C\CCCCSC[C@H](N)C(=O)O)C(=O)O [Cilastatin],-0.499,-0.038
C=C1C(=O)O[C@@H](CCC)[C@@H]1C(=O)O [Butyrolactone 3],-0.342,0.149
O=C(NCCCCN1CCOCC1)c1cc2ccccc2o1,-0.215,-0.00355
O=C(c1ccc(Cl)cc1Cl)n1nnc2ccccc21,-0.0821,0.316
O=C1CCc2c(ccc3ccccc23)O1 [Splitomicin],-0.477,-0.269
Oc1cc(O)cc(/C=C/c2ccc(O)c(O)c2)c1 [Piceatannol],-0.115,1.52
CC(C)C[C@H](NC(=O)[C@@H](O)[C@H](N)Cc1ccccc1)C(=O)O,-0.66,-0.519
C=C(C)[C@@H](CC=C(C)C)C[C@@]12C[C@@H](CC=C(C)C)C(C)(C)[C@@](CC=C(C)C)(C(=O)C(C(=O)c3ccc(O)c(O)c3)=C1O)C2=O [Garcinol],-0.468,-0.215
CO[C@@H]1[C@H](OC(=O)/C=C/C=C/C=C/C=C/C(=O)O)CC[C@]2(CO2)[C@H]1[C@@]1(C)O[C@@H]1CC=C(C)C [Fumagillin],-1.58,-0.343
N#CC(C#N)=C(N)/C(C#N)=C/c1cc(O)c(O)c(O)c1,-0.239,-0.228
CCOC(=O)[C@H](CCc1ccccc1)N[C@@H](C)C(=O)N1CCC[C@H]1C(=O)O [Enalapril],-0.154,-0.126
CC(C)n1cnc2c(NCc3ccccc3)nc(NCCO)nc21 [N9-isopropyl-olomoucine],-0.31,-0.285
COc1cc2ncc(-c3ccccc3)nc2cc1OC,2.2 (active),2.78 (active)
O=c1cc(N2CCOCC2)oc2c(-c3ccccc3)cccc12,-0.437,-0.857
Cc1ccc(S(=O)(=O)N[C@@H](Cc2ccccc2)C(=O)CCl)cc1,-0.621,-0.67
Nc1nc2ncnc-2c[nH]1 [2-Aminopurine],-0.301,-0.296
CC(C)c1cnc(NC(=O)Cc2ccccc2)s1,0.304,0.142
